# Most compounds without a hit are left out; they make up all but 1.1% or so of the library.
# HTR5A ag ctr – activates human HTR5A in OPRM1-OPRD1 agonist counter-screen; P47898; HTR5A agonist assay, luminescence, cell-based; activation, % at 9.3 µM; hit rate 0.61% among 340,000; AID 504692; in the data active = activation mostly above about 9.5%, no sharp cut-off; inactive = mostly below about 7.6%;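 note: 0% = cells with vehicle only and 100% = reference agonist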
# Target sequence (P47898 whole entry, looked up): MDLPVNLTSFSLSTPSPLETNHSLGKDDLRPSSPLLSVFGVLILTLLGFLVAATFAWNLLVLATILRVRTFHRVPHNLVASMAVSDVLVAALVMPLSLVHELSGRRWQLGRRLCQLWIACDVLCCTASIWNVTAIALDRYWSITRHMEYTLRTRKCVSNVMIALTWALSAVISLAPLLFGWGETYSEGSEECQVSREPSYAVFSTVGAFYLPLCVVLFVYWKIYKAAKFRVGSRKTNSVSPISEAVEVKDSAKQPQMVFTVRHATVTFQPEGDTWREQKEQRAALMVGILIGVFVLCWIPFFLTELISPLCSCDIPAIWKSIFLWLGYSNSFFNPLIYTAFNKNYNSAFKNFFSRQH
# OPRM1-OPRD1 inv – inverse agonists of human mu-delta opioid receptor heterodimerization; hit rate 0.21% among 340,000; AID 504357; cell-based MOR-DOR heterodimer luminescence, inverse agonism; inhibition, % at 9.3 µM; in the data active = inhibition above about 22%, passing the limit was not always enough;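 note: 0% = cells with DMSO and 100% = wells without cells with DMSO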
# HTR5A inv ag – counter-screen for OPRM1-OPRD1 inverse agonists: human HTR5A inverse agonism. HTR5A cell line, luminescence. P47898. hit rate 0.083% among 340,000. inhibition, % at 9.3 µM; in the data active = inhibition mostly above about 23%, no sharp cut-off; inactive = mostly below about 18%;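 note: 0% = cells with DMSO and 100% = no-cell wells with DMSO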
# MOR-DOR ag – OPRM1-OPRD1 heterodimerization agonism | hit rate 0.3% among 340,000 | cells, luminescence | P35372+P41143 | activation, % at 9.3 µM;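 note: 0% = vehicle-treated cells and 100% = reference agonist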
# OPRM1-D1 ag cf – OPRM1-OPRD1 heterodimer agonism, confirmation | shares compounds with MOR-DOR ag | cells, MOR-DOR heterodimerization, luminescence complementation | activation, % at 9.3 µM | hit rate 45% among 830;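 note: 0% = vehicle-treated cells and 100% = reference agonist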
# HTR5A ag counter – counter-screen for OPRM1-OPRD1 agonists: human HTR5A agonism; shares compounds with MOR-DOR ag; HTR5A agonist counterscreen, cell luminescence; activation, % at 9.3 µM; hit rate 8% among 830; AID 504905; in the data active = activation above about 17%;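 note: 0% = vehicle-treated cells and 100% = reference agonist response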
# Numbers without * were called inactive; i = inactive; / = no result given. Cut-off read from the data, not from the text of the source, unless noted: active = activation above about 18%; inactive = the rest.
SMILES,HTR5A ag ctr,OPRM1-OPRD1 inv,HTR5A inv ag,MOR-DOR ag,OPRM1-D1 ag cf,HTR5A ag counter
Cc1ccc(NC(=O)CSc2nc(N)c3cc4c(nc3n2)CCCC4)cc1,2,-156,-22,29*,28*,1
Cc1cc(OCCN2CCOCC2)ccc1Cl,4,6,-14,-1,/,/
CCOc1ccc(C2C(C#N)=C(N)N(c3sc4c(c3C#N)CCCC4)C3=C2C(=O)CCC3)cc1 (stereo not given),2,-483,-6,79*,4,3
O=C(c1cccs1)N1CCN(S(=O)(=O)c2cccc(Cl)c2Cl)CC1,1,3,-14,0,/,/
Cc1ccc(CN(C)C(=O)c2cccc(S(=O)(=O)N3CCc4ccccc4C3)c2)o1,0,2,1,0,/,/
COc1ccc(C(CNC(=O)c2ccc(S(=O)(=O)N(C)C)cc2)N(C)C)cc1 (stereo not given),-3,i,9,95*,105*,0
CN(CC(=O)N1CCN(Cc2ccccc2)CC1)C(=O)Cc1ccc(Cl)c(Cl)c1,-1,4,6,-1,/,/
O=C(CCS(=O)(=O)c1ccccc1)N1CCOCC1,-1,13,4,-3,/,/
COc1cccc(CNC(=O)C2CCN(S(=O)(=O)c3ccccc3)CC2)c1,-3,6,-29,-1,/,/
CCC(=O)NC(C)C(c1cccs1)N1CCN(c2ccccc2)CC1 (stereo not given),-4,-177,16,31*,0,2
COC(=O)CN1CC(=O)N(c2ccccc2)C1=S,1,1,-3,0,/,/
Cc1ccc(S(=O)(=O)/N=C2/C=C(Sc3ncn[nH]3)C(=O)c3ccccc32)cc1,10,-125,-21,23*,5,-6
O=C(c1sc2ccccc2c1Cl)N(Cc1cccs1)C1CCS(=O)(=O)C1 (stereo not given),0,i,0,162*,3,-6
O=[N+]([O-])c1ccccc1OCCNCc1ccccc1,-4,14,15,-3,/,/
COc1ccc(C2CC(c3ccc(OC)cc3)n3nc(NC(=O)c4cccs4)nc3N2)cc1 (stereo not given),1,-134,-18,26*,48*,2
Oc1c(C(c2cccs2)N2CCOCC2)sc2ncnn12 (stereo not given),14,-2,-42,0,/,/
O=C(COC(=O)c1cccs1)NCCc1ccc(F)cc1,-2,17,-13,-3,/,/
CCCCn1c(N)c(N(CC(C)C)C(=O)c2c(-c3ccccc3)noc2C)c(=O)[nH]c1=O,-3,7,7,-2,/,/
Cc1ccc2c(c1C)-c1c(ccc(C)c1C)C(=O)C2=O,3,-93,-12,21*,21*,6
CCOc1ccc(C(=O)C(CCC(CN(C)C)C(=O)c2ccc(OCC)cc2)CN(C)C)cc1 (stereo not given),14*,-135,-60,29*,-4,-9
Cn1c(=N)n(CC(=O)c2ccc(Br)cc2)c2ccccc21,0,-180,22,34*,25*,0
CCOC(=O)C1(CC2CCCCO2)CCN(Cc2cc3ccccc3[nH]2)CC1 (stereo not given),4,i,-9,307*,2,-1
O=C1Nc2ccccc2/C1=N/N=C/c1cccc(O)c1,3,5,19,-1,/,/
COc1ccc2cc3cc(C(=O)Nc4cc(OC)c(OC)c(OC)c4)oc3nc2c1,1,-122,-36,20*,21*,6
Cc1ccc(C)c(-n2cc(CNC(C)Cn3cncn3)c(-c3ccccc3)n2)c1 (stereo not given),-7,-201,-13,39*,36*,3
SMILES,HTR5A ag ctr,OPRM1-OPRD1 inv,HTR5A inv ag,MOR-DOR ag,OPRM1-D1 ag cf,HTR5A ag counter
Cc1sc(NC(=S)NC(=O)C2CCCCC2)c(C(N)=O)c1C,-1,-128,-2,19*,21*,0
COc1ccc(S(=O)(=O)N(CC(=O)Nc2cccnc2)c2ccccc2OC)cc1,6,-328,11,64*,6,10
COc1cc(OC)c2c(-c3ccccc3)cc(=O)oc2c1C(CCN1CCCC(C)C1)c1ccc(N(C)C)cc1 (stereo not given),-6,8,-9,-2,/,/
Cc1cccc(/C=N/NC(=O)c2ccc(NC(=O)c3ccc(Cl)cc3)cc2)n1,3,-36,-3,7,/,/
Nc1ccc2c(c1)C(=O)C(=O)c1ccccc1-2,4,-125,-11,25*,0,1
CCOC(=O)C1=C(C)NC(=O)NC1C(C)C (stereo not given),5,3,-14,-1,/,/
COc1ccc(NC(=O)C2=NN(c3ccccc3)C(=O)CC2)cn1,-1,12,-21,-3,/,/
O=C(CCCc1ccccc1)Nc1nccs1,5,8,-14,-2,/,/
COc1cccc(CNCCc2c[nH]c3ccccc23)c1OCc1ccccc1,10,-99,-45,18*,27*,8
O=C(CSC1=NCCS1)N1CCN(c2ccc(Cl)cc2)CC1,-1,1,-5,0,/,/
COC(=O)CCCNC(=O)c1ccc(OC2CCN(CCc3ccccc3)CC2)cc1,-2,-260,2,38*,35*,-1
O=C(Oc1ccc2c(c1)OCO2)c1cc2c(s1)CCC2,15,-117,-1,22*,0,1
COc1ccc(NS(=O)(=O)c2ccc(NC(=O)C(CCSC)NC(N)=O)cc2)cc1 (stereo not given),1,9,-18,-2,/,/
CCOC(=O)N1CCc2c(sc3ncn(C)c(=O)c23)C1,0,8,-16,-2,/,/
COc1cccc(NC(=O)Nc2ccc3c(c2)N(C)C(=O)CS3)c1,5,1,4,0,/,/
Cc1cc(C)cc(NC(=O)CSc2nc(=O)n(CCCN3CCOCC3)c3c2CCCC3)c1,1,-1,-12,0,/,/
CC(=O)Nc1ccc(NC(=O)Nc2ccc3c(c2)N(C)C(=O)CS3)cc1,2,-150,-5,21*,3,2
CC(C)(C)c1cc(C(=O)NNC(=O)Nc2cccc(Cl)c2)n(Cc2ccccc2)n1,4,-129,-19,25*,1,2
CC(C)(C)c1nnc(NC(=O)CCS(=O)(=O)c2ccccc2)s1,2,1,-20,0,/,/
CN1CCC(CC(C(=O)N2CCCC2)(c2ccccc2)c2ccccc2)C1 (stereo not given),0,-307,1,63*,4,-1
S=c1nc(NCCc2ccccc2Cl)c2ccccc2[nH]1,5,-108,-20,23*,12,8
CN1CCN(c2ccc(NC(=O)CSc3nnnn3-c3ccccc3Cl)cc2)CC1,-5,12,5,-2,/,/
COc1ccc(-c2nn(-c3ccccc3)cc2/C=C/C(=O)N2CCN(c3ccccn3)CC2)cc1,0,8,7,-2,/,/

# Assay outcomes: PubChem, The Scripps Research Institute Molecular Screening Center
